This passage reports growth results from PubChem BioAssay (NCI).

This is part of a sample that, as a whole, favours compounds with a hit. Of some 83,000 tested, about 20% had one in any assay.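 A percent growth of 40 corresponds to 60% growth inhibition; 0 means no net growth; -100 means all cells died. Active threshold: below 10.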 Values without a mark were called inactive. Active and inactive are the calls of the source.

The test system of this experiment is UO-31 renal. The experiment is described as follows: NCI-60 one-dose screen, 48 h (100 = growth as untreated, 0 = no growth, -100 = all killed). The following applies: 10 µM unless noted.
Consider `COC(=O)[C@@H](C)C[C@H](Cc1ccccc1)NC(=O)c1nc([C@@H](C[C@H](C(C)C)N(C)C(=O)[C@@H](NC(=O)[C@H]2CCCN2C)C(C)C)OC(C)=O)sc1C`, for which the growth was 43.9%.

`CCCCCSC1C2C(=O)C(Br)=CC13CCNc1c(O)c4c5c(c13)=[N+]2CCC=5C=N4` (configuration not stated): the growth was -66.9% (active).

With `CC1=C(CCCOC(=O)CN)C2=C(C)C3(CC3)[C@@](C)(O)C(=O)C2=C1`, the growth was 73.3%.

As to `COC(=O)CC[C@H](Cc1ccccc1)NC(=O)c1csc([C@@H](C[C@H](C(C)C)N(C)C(=O)[C@@H](NC(=O)[C@H]2CCCCN2C)C(C)C)OC(C)=O)n1`, the growth was 49.7%.

Take `COC(=O)CC12CC(NC(=O)c3csc([C@@H](C[C@H](C(C)C)N(C)C(=O)[C@@H](NC(=O)[C@H]4CCCCN4C)C(C)C)OC(C)=O)n3)(C1)C2`: the growth is 55.2%.

With `O=C1CNC(c2ccccc2)c2cc(Cl)ccc2N1` (configuration not stated), the growth was 80.4%.

With `CC1(C)N=C(N)N=C(N)N1c1cccc(CCCCc2ccc(Cl)c(S(=O)(=O)F)c2)c1`, the growth is 92.4%.

`CC(=O)O[C@H](C[C@H](C(C)C)N(C)C(=O)[C@@H](NC(=O)[C@H]1CCCCN1C)C(C)C)c1nc(C(=O)N[C@@H](Cc2ccccc2)C[C@H](C)C(=O)O)c(C(C)C)s1`: the growth was 41.5%.

`COC(=O)[C@@H](C)C[C@H](Cc1ccccc1)NC(=O)c1csc(CC[C@H](C(C)C)N(C)C(=O)[C@@H](NC(=O)[C@H]2CCCCN2C)C(C)C)n1`: the growth is 48.8%.

With `CCOP(=O)(NC[C@H]1O[C@](O)(CO)[C@@H](O)[C@@H]1O)OCC`, the growth is 69.9%.

Turning to `COc1cc([C@@H]2c3cc4c(cc3[C@H](OC(C)=O)[C@H]3COC(=O)[C@H]23)OCO4)cc(OC)c1OC`, the growth was 43.7%.

`COC(=O)[C@@H](C)C[C@H](Cc1cn(C)c2ccccc12)NC(=O)c1csc([C@@H](C[C@H](C(C)C)N(C)C(=O)[C@@H](NC(=O)[C@H]2CCCCN2C)C(C)C)OC(C)=O)n1`: the growth is 34.1%.

`CCOC(=O)[C@@H](C)C[C@H](Cc1ccccc1)NC(=O)c1csc([C@@H](C[C@H](C(C)C)N(C)C(=O)[C@@H](NC(=O)[C@H]2CCCCN2C)C(C)(C)C)OC(C)=O)n1`: the growth was 20.6%.

Regarding `CC1=C(CCCNS(C)(=O)=O)C2=C(C)C3(CC3)[C@@](C)(O)C(=O)C2=C1`, the growth is -32.6% (active).

With `COC(=O)[C@@H](C)C[C@H](Cc1ccccc1)NC(=O)c1cccc([C@@H](C[C@H](C(C)C)N(C)C(=O)[C@@H](NC(=O)[C@H]2CCCCN2C)C(C)C)OC(C)=O)n1`, the growth was 41.8%.

For `CNC(=O)Oc1ccc(C(C)(C)C)cc1OC(=O)NC`, the growth is 94.9%.

With `CC1(C)C(C(=O)c2cn(CCCCF)c3ccccc23)C1(C)C`, the growth is 95.2%.

Consider `CC(=O)O[C@H](C[C@H](C(C)C)N(C)C(=O)[C@@H](NC(=O)[C@H]1CCCCN1C)C(C)C)c1nc(C(=O)NC2CCC(C(=O)O)CC2)cs1` (some centres not stated), for which the growth is 76.4%.

With `CCCC[C@H](NC(=O)[C@H]1CCCN1C)C(=O)N(C)[C@H](C[C@@H](OC(C)=O)c1nc(C(=O)N[C@@H](Cc2ccccc2)C[C@H](C)C(=O)OCC)cs1)C(C)C`, the growth was 40.2%.

Consider `CCOC(=O)[C@@H](C)C[C@H](Cc1ccccc1)NC(=O)c1csc([C@@H](C[C@H](C(C)C)N(C)C(=O)CNC(=O)[C@H]2CCCCN2C)OC(C)=O)n1`, for which the growth was 39.7%.

Regarding `COc1ccc([As]=[As]c2ccc(OC)c(NCS(=O)(=O)O)c2)cc1NCS(=O)(=O)O` (configuration not stated), the growth is 25.7%.

Consider `CC1=C(CCCOC(=O)[C@H](N)CC(C)C)C2=C(C)C3(CC3)[C@@](C)(O)C(=O)C2=C1`, for which the growth is -42.1% (active).

Take `O=[N+]([O-])c1cc(I)cc([N+](=O)[O-])c1`: the growth is 108%.

As for `CC(=O)OC[C@]1(C)C=C2C(=O)[C@](C)(O)C3(CC3)C(C)=C2[C@H]1OC(=O)N(C)CCN(C)C(=O)OC(C)(C)C`, the growth was -48.5% (active).

Regarding `CC[C@H](C)[C@H](NC(=O)[C@H]1CCCCN1C)C(=O)N(C)[C@H](CCc1nc(C(=O)N[C@@H](Cc2ccccc2)C[C@H](C)C(=O)OC)cs1)C(C)C`, the growth was 43.5%.

Take `COc1ccc(Nc2ccc([N+](=O)[O-])cc2[N+](=O)[O-])cc1CN(CCCl)CCCl`: the growth is 31.4%.

Turning to `COC(=O)CCc1c[nH]c2ccc(N(CCCl)CCCl)cc12`, the growth is 19.5%.

Consider `Nc1c(F)cc(-c2nc3cc(F)ccc3[se]2)cc1F`, for which the growth was 60.2%.

In the case of `COC(=O)[C@@]1(C)CC[C@]2(C)CC[C@]3(C)C4=CC=C5C(=CC(=O)C(O)=C5C)[C@]4(C)CC[C@@]3(C)[C@@H]2C1`, the growth was -99.4% (active).

As to `COC(=O)[C@@H](C)C[C@H](Cc1ccccc1)NC(=O)c1nc([C@@H](C[C@H](C(C)C)N(C)C(=O)[C@@H](NC(=O)[C@H]2CCCCN2C)C(C)C)OC(C)=O)sc1C`, the growth was 44.5%.

`CC(=O)O[C@H](C[C@H](C(C)C)N(C)C(=O)[C@@H](NC(=O)[C@H]1CCCN1C)C(C)C)c1nc(C(=O)N[C@@H](Cc2ccccc2)C[C@H](C)C(=O)O)c(C)s1`: the growth is 49.3%.

Regarding `CCOC(=O)[C@@H](C)C[C@H](Cc1ccccc1)NC(=O)c1csc([C@@H](C[C@H](C(C)C)N(C)C(=O)[C@H](CCC(C)C)NC(=O)[C@H]2CCCCN2C)OC(C)=O)n1`, the growth is 20.6%.

`COC(=O)C12CC(NC(=O)c3csc([C@@H](C[C@H](C(C)C)N(C)C(=O)[C@@H](NC(=O)[C@H]4CCCCN4C)C(C)C)OC(C)=O)n3)(C1)C2`: the growth is 44.4%.

For `Clc1ccc2nnnn2n1`, the growth is 5.04% (active).

For `CC[C@H](C)[C@H](NC(=O)[C@H]1CCCCN1C)C(=O)N(C)[C@H](C[C@@H](O)c1nc(C(=O)N[C@@H](Cc2ccccc2)C[C@H](C)C(=O)O)cs1)C(C)C`, the growth was 84.1%.

Turning to `N#C[S-].[Au+].c1ccc(CN2[CH-]N(Cc3ccccc3)C(c3ccccc3)=C2c2ccccc2)cc1`, the growth was 4.03% (active).

As for `CCCCCCCCCCCCNC(c1ccccc1)C(O)c1ccccc1` (configuration not stated), the growth was 72%.
